Assay results as given in PubChem BioAssay (NCI).
This is part of a sample that, as a whole, favours compounds with a hit. Of some 83,000 tested, about 20% had one in any assay.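 Assay: single dose, 48 h. Readout: percent growth (0 = no net growth; negative = cell death). Active: <10.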 Calls of active or inactive are those of the source.

Assays:
Assay in all cases: NCI-60 one-dose screen, 48 h (100 = growth as untreated, 0 = no growth, -100 = all killed)
[1] = system: NCI-H460 lung; conditions: 10 µM unless noted
[2] = system: HOP-92 NSCLC; conditions: 10 µM unless noted
[3] = system: MDA-MB-231 breast; conditions: 10 µM unless noted
[4] = system: RXF 393 renal; conditions: 10 µM unless noted
[5] = system: SNB-75 CNS; conditions: 10 µM unless noted
[6] = system: SNB-19 CNS; conditions: 10 µM unless noted
[7] = system: SK-MEL-5 melanoma; conditions: 10 µM unless noted
[8] = system: LOX IMVI melanoma; conditions: 10 µM unless noted
[9] = system: UO-31 renal; conditions: 10 µM unless noted
[10] = system: CAKI-1 renal; conditions: 10 µM unless noted
[11] = system: MOLT-4 leukemia; conditions: 10 µM
[12] = system: SR leukemia; conditions: 10 µM
[13] = system: OVCAR-4 ovarian; conditions: 10 µM unless noted
[14] = system: SK-OV-3 ovarian; conditions: 10 µM unless noted
[15] = system: SW-620 colon; conditions: 10 µM unless noted
[16] = system: HCT-116 colon; conditions: 10 µM unless noted
[17] = system: HCC-2998 colon; conditions: 10 µM unless noted
[18] = system: KM12 colon; conditions: 10 µM unless noted
[19] = system: T-47D breast; conditions: 10 µM unless noted
[20] = system: MDA-MB-435 melanoma; conditions: 10 µM unless noted

Measured: growth

CC(=O)O[C@H]1C[C@H](O[C@H]2[C@@H](O)C[C@H](O[C@H]3[C@@H](O)C[C@H](O[C@H]4CC[C@@]5(C)C(CCC6C5C[C@@H](O)[C@]5(C)[C@@H](C7=CC(=O)OC7)CC[C@]65O)C4)O[C@@H]3C)O[C@@H]2C)O[C@H](C)[C@H]1O[C@@H]1O[C@H](CO)[C@@H](O)[C@H](O)[C@H]1O (stereo partly drawn)
active: [1] -88.3% | [2] -15.1% | [3] -46.2% | [4] -53.8% | [5] -66.1% | [6] -100% | [7] -100% | [8] -97.4% | [9] -80.1% | [10] -94.4% | [11] -32.1% | [12] -31% | [13] -70.4% | [14] -97.4% | [15] -90.5% | [16] -90.5% | [17] -95% | [18] -100%

CC(C)(C)[Si](C)(C)OC1[C@@H](O[Si](C)(C)C(C)(C)C)[C@@H](CNC(=O)NC(=O)CF)O[C@H]1n1cnc2c(NC(=O)Nc3ccccc3)ncnc21 (stereo partly drawn)
active: [1] 4.01% | [11] -13.4% | [12] -22.6%
inactive: [2] 48.5% | [3] 85.9% | [4] 65.8% | [5] 73.8% | [8] 12.2% | [9] 77.5% | [10] 85.6% | [13] 63.8% | [14] 89.3% | [19] 71.9% | [20] 70.5% | [15] 33.8% | [16] 21.3% | [17] 46.3% | [18] 28.5%

CC(C)OC(=S)[S-].[Au+].c1ccc([PH+](c2ccccc2)c2ccccc2)cc1
active: [2] -23% | [3] -14.3% | [4] -77.1% | [8] -64.9% | [12] 3.82% | [15] -59.2%
inactive: [1] 79.5% | [6] 25.1% | [7] 30.2% | [9] 21.9% | [10] 16.7% | [11] 10.9% | [13] 38.9% | [20] 30.3% | [17] 50.8% | [18] 69.4%

COc1cc(NCCCCCN=C(N)N)c2ncccc2c1
active: [11] 4.38% | [13] -12.1% | [16] 6.08%
inactive: [1] 65.9% | [2] 66.7% | [3] 50.8% | [5] 47% | [6] 37.5% | [8] 66.4% | [9] 83.9% | [10] 104% | [12] 33.5% | [14] 94.9% | [19] 11.8% | [20] 104% | [15] 58.9% | [17] 55.9% | [18] 32.6%

O=C(N/N=C/c1ccc([N+](=O)[O-])o1)c1cc([N+](=O)[O-])cc([N+](=O)[O-])c1O
inactive: [1] 105% | [2] 117% | [3] 93.5% | [4] 102% | [5] 83% | [6] 100% | [7] 95% | [8] 84.5% | [9] 80% | [10] 88.5% | [11] 62.8% | [12] 70.7% | [13] 106% | [14] 101% | [19] 93.5% | [20] 98.3% | [15] 102% | [16] 92.6% | [17] 102% | [18] 99.7%

NC(=O)OCC(CO)(c1ccccc1)c1ccccc1
inactive: [1] 107% | [2] 92.9% | [3] 114% | [4] 99.6% | [5] 89.2% | [6] 108% | [7] 96.4% | [8] 98.7% | [9] 80.1% | [10] 91.8% | [11] 98.7% | [12] 96.5% | [13] 99.7% | [14] 99.1% | [19] 97.3% | [20] 101% | [15] 107% | [16] 92.1% | [17] 107% | [18] 96.6%

n1nc(-c2nonc2-c2nn[nH]n2)n[nH]1
inactive: [1] 109% | [2] 104% | [3] 105% | [4] 93.7% | [5] 106% | [7] 104% | [8] 103% | [9] 92.5% | [10] 98.8% | [11] 110% | [12] 92.5% | [13] 102% | [14] 115% | [19] 105% | [20] 97.7% | [15] 107% | [16] 106% | [17] 106% | [18] 118%

CC[C@@]1(C2O[C@@H](C3O[C@@](O)(CC)[C@H](C)C[C@@H]3C)C[C@@H]2C)CC[C@H]([C@]2(C)CCC3(C[C@H](O)[C@@H](C)[C@@H]([C@H](C)[C@@H](OC)[C@H](C)C(=O)O)O3)O2)O1 (stereo partly drawn)
inactive: [5] 16% | [6] 31.1% | [10] 24.5% | [11] 30.8% | [13] 29.7% | [14] 23% | [19] 30.2% | [15] 11.3% | [18] 20.6%
